Experimental data from the supplement of paper PMC11732987, “Enantioselective OTUD7B fragment discovery through chemoproteomics screening and high-throughput optimisation” (Communications Chemistry, 2025).

Key:
Experiment in all cases: log2 ratio of Biotin-Ahx-Ub-VS probe labelling (fragment/DMSO); higher = less target engagement (more negative = stronger competition), active = hit call of the paper (q ≤ 0.05, log2 ratio ≤ -1)
Details in all cases: compound concentration: 200 uM; treatment time: 3 h
ALG13 = biological target: T1, ALG13 (UniProt Q9NP73)
T1 sequence (whole entry): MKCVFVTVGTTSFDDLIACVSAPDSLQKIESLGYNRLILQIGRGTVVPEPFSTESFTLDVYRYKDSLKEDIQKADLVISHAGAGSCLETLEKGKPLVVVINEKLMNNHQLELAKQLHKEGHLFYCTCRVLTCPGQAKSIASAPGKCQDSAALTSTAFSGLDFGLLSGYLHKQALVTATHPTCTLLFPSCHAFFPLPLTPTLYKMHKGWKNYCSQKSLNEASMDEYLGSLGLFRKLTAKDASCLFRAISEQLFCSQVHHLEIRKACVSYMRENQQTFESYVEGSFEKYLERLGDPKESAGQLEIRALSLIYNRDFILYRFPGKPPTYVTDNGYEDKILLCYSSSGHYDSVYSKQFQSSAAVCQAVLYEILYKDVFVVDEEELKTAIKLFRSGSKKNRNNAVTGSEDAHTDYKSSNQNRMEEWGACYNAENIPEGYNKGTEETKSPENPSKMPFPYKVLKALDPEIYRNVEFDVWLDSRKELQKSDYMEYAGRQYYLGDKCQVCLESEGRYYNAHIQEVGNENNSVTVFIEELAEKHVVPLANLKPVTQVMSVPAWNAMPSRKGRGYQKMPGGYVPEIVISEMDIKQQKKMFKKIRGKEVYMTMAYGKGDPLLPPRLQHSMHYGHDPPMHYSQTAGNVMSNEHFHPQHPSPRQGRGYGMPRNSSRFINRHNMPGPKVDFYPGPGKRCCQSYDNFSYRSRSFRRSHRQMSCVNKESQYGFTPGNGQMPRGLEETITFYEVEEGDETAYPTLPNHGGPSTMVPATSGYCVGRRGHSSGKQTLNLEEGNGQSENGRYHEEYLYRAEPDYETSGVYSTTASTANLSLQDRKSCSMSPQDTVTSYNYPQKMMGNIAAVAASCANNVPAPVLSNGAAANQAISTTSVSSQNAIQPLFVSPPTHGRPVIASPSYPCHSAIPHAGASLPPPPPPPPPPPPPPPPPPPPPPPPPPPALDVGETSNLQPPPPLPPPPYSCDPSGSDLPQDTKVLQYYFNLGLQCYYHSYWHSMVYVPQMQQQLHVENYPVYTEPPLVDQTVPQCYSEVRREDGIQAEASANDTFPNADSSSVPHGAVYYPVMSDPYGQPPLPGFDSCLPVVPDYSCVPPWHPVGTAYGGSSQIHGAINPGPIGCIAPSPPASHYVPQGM
How it was run: (§1)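 Average log2 ratios of fragment over vehicle were obtained by unpaired t-test from global-median-normalised Spectronaut label-free quantities. Proteins with ≥2 unique peptides were included. HEK293T lysate (495 µg per sample) was treated in triplicate with fragment at 200 µM or vehicle for 3 h, then with Biotin-Ahx-Ub-VS at 0.5 µM final for 1 h, and labelled DUBs were NeutrAvidin-enriched and run by diaPASEF LC-MS/MS.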

ATXN3 = ATXN3 (UniProt P54252)
ATXN3, sequence (P54252 whole entry): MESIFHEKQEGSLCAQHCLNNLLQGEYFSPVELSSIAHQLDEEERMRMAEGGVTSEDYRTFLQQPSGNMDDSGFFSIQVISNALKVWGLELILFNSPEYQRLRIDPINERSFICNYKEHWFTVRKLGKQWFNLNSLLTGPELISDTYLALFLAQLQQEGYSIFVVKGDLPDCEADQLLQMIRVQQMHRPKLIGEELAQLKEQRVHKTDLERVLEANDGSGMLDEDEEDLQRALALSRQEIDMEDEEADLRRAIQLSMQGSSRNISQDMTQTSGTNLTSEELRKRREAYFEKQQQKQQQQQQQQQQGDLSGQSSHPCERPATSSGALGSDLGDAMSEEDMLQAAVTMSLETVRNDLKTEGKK
How it was run: as §1

BAP1 = biological target: T2, BAP1 (UniProt Q92560)
T2 sequence (whole entry): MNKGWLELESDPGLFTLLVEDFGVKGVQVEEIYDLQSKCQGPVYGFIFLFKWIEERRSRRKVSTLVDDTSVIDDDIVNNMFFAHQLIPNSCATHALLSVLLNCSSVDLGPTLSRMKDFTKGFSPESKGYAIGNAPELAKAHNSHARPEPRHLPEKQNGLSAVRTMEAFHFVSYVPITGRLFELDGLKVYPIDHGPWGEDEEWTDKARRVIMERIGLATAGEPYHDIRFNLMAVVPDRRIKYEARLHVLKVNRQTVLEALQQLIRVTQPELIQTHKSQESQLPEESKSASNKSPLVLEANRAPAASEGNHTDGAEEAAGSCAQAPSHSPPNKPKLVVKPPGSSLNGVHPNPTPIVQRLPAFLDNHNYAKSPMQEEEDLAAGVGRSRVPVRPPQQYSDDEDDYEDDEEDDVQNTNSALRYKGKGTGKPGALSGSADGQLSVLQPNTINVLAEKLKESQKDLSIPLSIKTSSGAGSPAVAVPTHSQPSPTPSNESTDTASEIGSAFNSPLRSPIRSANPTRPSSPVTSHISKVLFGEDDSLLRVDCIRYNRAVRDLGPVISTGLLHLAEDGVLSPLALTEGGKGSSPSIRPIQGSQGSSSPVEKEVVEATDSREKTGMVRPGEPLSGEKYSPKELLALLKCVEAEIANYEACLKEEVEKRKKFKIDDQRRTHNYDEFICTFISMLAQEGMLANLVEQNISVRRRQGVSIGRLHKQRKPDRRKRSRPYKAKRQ
How it was run: as §1

EIF3F = EIF3F (UniProt O00303)
EIF3F, sequence (O00303 whole entry): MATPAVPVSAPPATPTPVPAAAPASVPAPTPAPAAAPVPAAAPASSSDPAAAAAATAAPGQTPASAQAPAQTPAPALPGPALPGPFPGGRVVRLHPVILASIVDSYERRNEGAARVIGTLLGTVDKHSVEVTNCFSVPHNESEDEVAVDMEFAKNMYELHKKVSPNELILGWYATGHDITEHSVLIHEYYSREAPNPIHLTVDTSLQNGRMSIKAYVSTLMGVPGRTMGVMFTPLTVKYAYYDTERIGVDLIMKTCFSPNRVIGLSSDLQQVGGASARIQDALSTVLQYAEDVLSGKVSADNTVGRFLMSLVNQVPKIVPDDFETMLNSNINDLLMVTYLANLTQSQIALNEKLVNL
How it was run: as §1

EIF3H = EIF3H (UniProt O15372)
EIF3H, sequence (O15372 whole entry): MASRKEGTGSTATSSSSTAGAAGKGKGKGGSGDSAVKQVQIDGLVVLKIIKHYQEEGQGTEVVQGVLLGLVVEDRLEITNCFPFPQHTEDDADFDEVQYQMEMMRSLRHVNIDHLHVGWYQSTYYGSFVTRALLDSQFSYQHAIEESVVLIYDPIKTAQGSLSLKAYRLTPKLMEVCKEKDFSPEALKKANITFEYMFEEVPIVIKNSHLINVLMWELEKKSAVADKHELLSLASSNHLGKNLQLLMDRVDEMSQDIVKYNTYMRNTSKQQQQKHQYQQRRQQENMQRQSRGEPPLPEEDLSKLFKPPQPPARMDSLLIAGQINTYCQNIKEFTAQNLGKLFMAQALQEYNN
How it was run: as §1

FAM105A = biological target: T3, FAM105A (UniProt Q9NUU6)
T3 sequence (whole entry): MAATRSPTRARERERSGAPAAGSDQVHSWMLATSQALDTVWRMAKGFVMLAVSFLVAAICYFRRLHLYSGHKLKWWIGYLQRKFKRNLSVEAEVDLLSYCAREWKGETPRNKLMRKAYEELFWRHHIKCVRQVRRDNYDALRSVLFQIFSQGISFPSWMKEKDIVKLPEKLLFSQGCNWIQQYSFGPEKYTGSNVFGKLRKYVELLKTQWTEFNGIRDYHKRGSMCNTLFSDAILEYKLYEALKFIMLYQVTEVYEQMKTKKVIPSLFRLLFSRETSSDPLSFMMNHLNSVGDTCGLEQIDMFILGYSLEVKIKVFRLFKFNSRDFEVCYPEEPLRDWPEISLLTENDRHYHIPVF
How it was run: as §1

OTUB1 = OTUB1 (UniProt Q96FW1)
OTUB1, sequence (Q96FW1 whole entry): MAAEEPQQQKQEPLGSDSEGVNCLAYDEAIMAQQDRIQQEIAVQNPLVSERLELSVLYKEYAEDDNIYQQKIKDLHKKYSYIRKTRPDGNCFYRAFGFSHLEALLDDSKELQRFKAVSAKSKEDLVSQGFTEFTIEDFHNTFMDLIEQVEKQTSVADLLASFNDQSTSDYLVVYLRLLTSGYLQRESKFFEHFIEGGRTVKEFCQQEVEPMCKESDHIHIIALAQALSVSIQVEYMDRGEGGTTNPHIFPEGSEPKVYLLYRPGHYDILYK
How it was run: as §1

OTUD4 = biological target: T4, OTUD4 (UniProt Q01804)
T4 sequence (whole entry): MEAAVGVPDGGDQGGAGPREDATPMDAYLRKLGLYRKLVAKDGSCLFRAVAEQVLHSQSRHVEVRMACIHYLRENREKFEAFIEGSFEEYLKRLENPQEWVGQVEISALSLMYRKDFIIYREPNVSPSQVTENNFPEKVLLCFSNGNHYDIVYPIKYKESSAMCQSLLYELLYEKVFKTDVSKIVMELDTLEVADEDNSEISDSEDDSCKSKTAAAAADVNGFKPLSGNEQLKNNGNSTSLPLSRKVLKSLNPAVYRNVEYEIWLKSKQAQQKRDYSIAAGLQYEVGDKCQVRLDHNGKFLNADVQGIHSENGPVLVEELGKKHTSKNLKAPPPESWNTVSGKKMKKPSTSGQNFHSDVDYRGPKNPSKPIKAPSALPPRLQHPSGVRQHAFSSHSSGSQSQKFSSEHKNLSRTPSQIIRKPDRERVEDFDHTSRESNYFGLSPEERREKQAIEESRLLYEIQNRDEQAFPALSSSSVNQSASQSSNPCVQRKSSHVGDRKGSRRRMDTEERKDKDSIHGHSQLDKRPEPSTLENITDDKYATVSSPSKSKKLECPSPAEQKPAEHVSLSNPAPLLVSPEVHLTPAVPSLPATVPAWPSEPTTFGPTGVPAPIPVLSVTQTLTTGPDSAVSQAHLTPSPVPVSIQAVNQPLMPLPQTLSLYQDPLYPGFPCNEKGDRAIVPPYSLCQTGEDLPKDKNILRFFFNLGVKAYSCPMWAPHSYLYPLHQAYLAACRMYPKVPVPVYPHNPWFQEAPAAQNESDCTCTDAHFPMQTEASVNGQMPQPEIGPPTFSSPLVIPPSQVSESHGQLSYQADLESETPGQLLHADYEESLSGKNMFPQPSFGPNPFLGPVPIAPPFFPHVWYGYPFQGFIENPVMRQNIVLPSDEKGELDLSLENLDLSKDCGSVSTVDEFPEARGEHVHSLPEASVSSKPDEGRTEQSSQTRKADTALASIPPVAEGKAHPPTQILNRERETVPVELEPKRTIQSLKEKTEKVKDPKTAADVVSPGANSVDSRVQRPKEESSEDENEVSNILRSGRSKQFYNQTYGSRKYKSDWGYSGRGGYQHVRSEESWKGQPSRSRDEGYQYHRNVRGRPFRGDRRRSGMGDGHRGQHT
How it was run: as §1

OTUD5 = biological target: T5, OTUD5 (UniProt Q96G74)
T5 sequence (whole entry): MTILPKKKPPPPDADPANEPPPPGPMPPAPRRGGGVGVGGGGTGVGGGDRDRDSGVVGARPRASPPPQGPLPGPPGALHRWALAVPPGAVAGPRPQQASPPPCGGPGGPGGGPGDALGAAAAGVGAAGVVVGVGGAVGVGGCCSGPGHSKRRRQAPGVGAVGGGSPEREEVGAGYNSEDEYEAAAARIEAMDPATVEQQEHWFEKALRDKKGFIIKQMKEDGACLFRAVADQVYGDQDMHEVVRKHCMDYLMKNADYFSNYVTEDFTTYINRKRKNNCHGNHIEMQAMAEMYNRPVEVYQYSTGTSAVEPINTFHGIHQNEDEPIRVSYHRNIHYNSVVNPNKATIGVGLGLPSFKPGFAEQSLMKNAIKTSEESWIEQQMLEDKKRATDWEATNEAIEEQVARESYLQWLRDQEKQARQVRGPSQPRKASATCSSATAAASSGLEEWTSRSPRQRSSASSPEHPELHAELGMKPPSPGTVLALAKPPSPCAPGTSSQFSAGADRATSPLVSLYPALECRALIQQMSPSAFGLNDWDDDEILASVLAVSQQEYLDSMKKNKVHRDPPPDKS
How it was run: as §1

Measured: log2 ratio of Biotin-Ahx-Ub-VS probe labelling

Cl.O=C(CCl)NC1(c2ncccn2)CCC1
inactive: ALG13 0.0863 | ATXN3 0.0333 | BAP1 -0.171 | EIF3F -0.137 | EIF3H 0.137 | FAM105A -0.242 | OTUB1 -0.293 | OTUD4 -0.17 | OTUD5 0.0342
